ChEMBL document CHEMBL3988442, “University of Dundee, Small-Polar-MMV Screening Library” (2021)
About 13,000 (27%) of roughly 48,000 compounds showed an effect of 50% or more. Some of the results follow.

Each compound was assayed on Wolbachia pipientis (assay: Anti-Wolbachia Cell-Based Screen). Conditions: 5 µM.
Type: functional
Set-up: scale not given: in the data most compounds retested in dose-response had high values

SMILES	Percent Effect
CCn1nc(C)cc1C(=O)N1CCOc2ccc(OC)cc21	4.6%
O=C(Cc1ccc2c(c1)OCC2)Nc1nc[nH]n1	104.4%
COc1cc2[nH]c(=O)c(CN3CCCC(CO)C3)cc2c(OC)c1OC (configuration not stated)	1.788%
O=C(NCCCNc1ccc(C(F)(F)F)cn1)c1ccc(F)cc1Br	166.7%
CC(C1CCN(Cc2ccccc2OC(F)F)CC1)N1CCOCC1 (configuration not stated)	23.13%
CCc1ncnc2c1CCN(CC(=O)N(C)C)CC2.O=C(O)C(F)(F)F	107.9%
CCc1nc(C2CCCN2C(=O)c2ccc3c(c2)nnn3CC)no1 (configuration not stated)	-4.092%
Cc1noc(C2CCC3(CCN(C(=O)c4cnn(C)c4)CC3)O2)n1 (configuration not stated)	95.88%
CC(C)N1CCCC(CN(C)c2ccc(Cn3ccnc3)cn2)C1 (configuration not stated)	-1.53%
CC(c1ncc(C(C)(C)C)o1)N1CCN(Cc2ccc(Cl)s2)CC1 (configuration not stated)	-10.01%
CC(=O)c1cc(CN2C[C@@H](N(C)C)[C@H](C(C)C)C2)cs1	13.8%
Cc1nn(C)c(C)c1CCC(=O)NCc1csc(N2CCCC2)n1	-4.027%
COc1c(C)cnc(CN(C)C(=O)c2ccccc2F)c1C	-7.265%
CC(C)c1nccn1-c1cccc(C2CCCN(S(=O)(=O)N(C)C)C2)n1 (configuration not stated)	123.6%
CC(C)(C)CCNc1nccc(-c2c[nH][nH]c2=O)n1	100.4%
COCCC1(CNC(=O)NCC2CCC2)CCC1	-13.86%
Cc1nnc(NCc2ccc(N3CCC(CO)CC3)cc2)c(C#N)c1C	12.23%
CC1(C)CNC(=O)c2nc(-c3nnn[nH]3)[nH]c2C1	23.12%
Cc1nccn1C1(C(=O)O)CCN(Cc2ccc3c(c2)OCCO3)CC1	-9.809%
O=C(c1coc(COc2cccc(F)c2)n1)N1CC[C@H](O)[C@@H](O)C1	-11.67%
O=C(NCc1ccc(-n2cncn2)nc1)c1ccc2c(c1)CCO2	2.792%
Cc1nc2n(n1)CC(Nc1cc(C(F)(F)F)nc3ncnn13)CC2 (configuration not stated)	10.68%
Cn1c(Cn2ncc(N3CCCCC3)cc2=O)nc2ccccc21	93.17%
CN(CCCc1cc(-c2ccc(F)cc2)n[nH]1)C(=O)CCn1cncn1	-5.05%
CCN1C(=O)CC[C@]12CC[C@@H](NC(=O)NCc1cccnc1)CC2.O=C(O)C(F)(F)F	126.1%
CC(=O)N1CCOC(c2ccnc(N(C)C)n2)C1 (configuration not stated)	93.18%

SMILES	Percent Effect
O=S1(=O)C[C@@H]2[C@H](C1)N(Cc1cc(F)cc(Cl)c1)CCN2CCO	3.698%
CC1(C(N)=O)CN(CC2CCOCC2)CCO1 (configuration not stated)	88.24%
Cn1ccnc1C(=O)N1C[C@@H]2CCN(c3cnccn3)C[C@@H]2C1.O=C(O)C(F)(F)F	-15.62%
C[C@@H](NC(=O)c1cccs1)c1onc(-c2cccnc2)c1C(=O)O.Cl	-7.123%
CCOCCn1c(=O)[nH]c2cc(C(=O)N(C)Cc3cc(C)[nH]n3)ccc21	4.063%
CN(CCC#N)C(=O)CSc1cc(F)ccc1F	10.19%
COC(C)c1noc(CN(C)c2nccnc2C#N)n1 (configuration not stated)	3.907%
CCCc1nnc(N2CCN(c3cccc(OC)c3)C(=O)C2)o1	11.57%
NC(=O)CSc1ccccc1NCc1nc(C2CC2)no1	-3.279%
CCN(C)C1CCCc2nc(C)sc21 (configuration not stated)	-11.76%
CC1CCc2nc(O)c(C(=O)NCCN(C)C)cc2C1 (configuration not stated)	7.628%
CSCCC(CO)NC(=O)c1ccc2[nH]/c(=N\S(C)(=O)=O)sc2c1 (configuration not stated)	102%
Cc1nc(COC[C@H]2CC[C@H]3[C@H](CCN3c3ncccn3)O2)cs1.O=C(O)C(F)(F)F	-1.05%
CC(=O)N1CCCC(c2ccnc(Nc3cnccn3)n2)C1 (configuration not stated)	113.3%
CCS(=O)(=O)N1C[C@H]2CC[C@@]3(N=C(C)N(CC(C)C)C3=O)[C@H]2C1	17.11%
O=C(CC1CN(Cc2ccccc2)CCO1)NC1CCCC1 (configuration not stated)	4.16%
CCN1CCN(C[C@@H]2CN(c3ncc(Cl)cc3F)C[C@@H]2CO)CC1	3.895%
CSc1ccc(NCC(=O)Nc2c(C)nn(C)c2C)cc1F	-13.07%
Cc1onc(N)c1S(=O)(=O)N1CCCCC1C (configuration not stated)	-5.745%
CCOC(=O)CNc1nc(COC)nc2c1cnn2C	5.543%
CCc1cnc(N2CCc3cc(C(=O)NC)c(N(C)C)nc3CC2)nc1.O=C(O)C(F)(F)F	91.47%
CC(=O)N(Cc1noc(C2CC2)n1)C1CCN(CC(=O)NC2CC2)C1 (configuration not stated)	124.3%
CC(C)C(C)NC(=O)Nc1cccn(C)c1=O (configuration not stated)	14.72%
CSc1ccc(CNc2n[nH]c(C)n2)cc1	110%
CCCn1cnnc1CNC1CCCC1	-7.935%
Cc1cccnc1N1CCN(C(=O)CCc2ccccn2)CC1	-3.662%
